Compound activity as filed in PubChem.
This is a sample that favours compounds with a hit; in the whole collection about 19% have one here.
HT1080 IDH1KD tx – qHTS for induction of synthetic lethality in tumor cells producing 2HG: qHTS for the HT-1080-IDH1KD cell line; HT-1080 IDH1 knockdown viability, ATP luminescence, 48 h; Potency, µM (series often up to 46.1 µM), hits mostly cytotoxic; 360,000 compounds, 2% hits; AID 686971, 2013
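Using the IDH1-knockdown HT-1080 line run in the same batch and compound series as the NT line, viability after 48 h at 37 °C was determined by CellTiter-Glo luminescence and expressed as % activity.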
HT1080-NT tox – qHTS for induction of synthetic lethality in tumor cells producing 2HG: qHTS for the HT-1080-NT fibrosarcoma cell line; HT-1080-NT fibrosarcoma viability, CellTiter-Glo ATP luminescence, 48 h; AID 686970, 2013; Potency, µM (series often up to 46.1 µM), hits mostly cytotoxic; 360,000 compounds, 1.6% hits;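 note: NT is the 2HG producing partner of a matched IDH1 knockdown line; nearly all actives have a fitted effect of over 55% in size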
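Fibrosarcoma NT cells, 750 per well in 5% FBS RPMI, were exposed to compound for 48 hours. Viability: CellTiter-Glo luminescence.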
IL1B secr inh – qHTS for Inhibitors of Inflammasome Signaling: IL-1-beta AlphaLISA Primary Screen. activity change, % at 57.5 µM. 360,000 compounds, 4.7% hits. THP-1 LPS/ATP IL-1B secretion, AlphaLISA, 16 h; active compounds read low. AID 743279, 2014; in the data active = activity change below about -50%; inconclusive = mostly about -30% to -49%
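Secreted IL-1B measured by AlphaLISA bead assay after 16 h compound exposure of THP-1 cells; compounds (final up to 57.5 uM) added 1 h before LPS (250 ng/mL) and ATP (1.25 mM) stimulation; lower signal means less secretion.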
DT40 TDP1 CPT – qHTS for Inhibitors of human tyrosyl-DNA phosphodiesterase 1 (TDP1): qHTS in cells in presence of CPT; chicken DT40 Tdp1-/-;hTDP1 cells + 20 nM CPT, ATP luminescence, 48 h; Potency, µM (doses to about 46.2 µM), most hits filed as inhibitors; 420,000 compounds, 12% hits; AID 686979, 2013; note: nearly all actives have a fitted effect of over 55% in size
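Chicken DT40 Tdp1-/- cells complemented with human TDP1, 400 cells/well, exposed to compounds plus 20 nM camptothecin for at least 48 h at 37 C; viability read as ATP content by CellTiter-Glo luminescence.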
DT40 TDP1 no CPT – qHTS for Inhibitors of human tyrosyl-DNA phosphodiesterase 1 (TDP1): qHTS in cells in absence of CPT | DT40 Tdp1-/- hTDP1 cells, no CPT, ATP luminescence, 48 h | AID 686978, 2013 | 420,000 compounds, 15% hits | Potency, µM (titrated, usually from 46.2 µM), hits mostly inhibitors; note: nearly all actives have a fitted effect of over 55% in size
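Luminescent ATP content (CellTiter-Glo) served as the growth readout. Knockout chicken DT40 cells expressing human TDP1 were exposed to compounds without camptothecin for a minimum 48 hr at 37 °C.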
Hits are given with their value; – = inactive; ? = inconclusive; · = not tested or not shown; [ ] = dose if it differs, or a comment. Unless noted, calls come from the whole dose curve; as a rule, active = well fitted curve in the direction sought with a large enough effect; inconclusive = small, poorly fitted or top-dose-only effect, or another doubt; inactive = no such curve, though single readings can be large; an effect the other way counts as inactive or inconclusive.

SMILES | HT1080 IDH1KD tx | HT1080-NT tox | IL1B secr inh | DT40 TDP1 CPT | DT40 TDP1 no CPT
CCOC(=O)N1CCC(Nc2c(N3CCN(c4cccc(C(F)(F)F)c4)CC3)c(=O)c2=O)CC1 | – | – | – | 23µM | ?
CCN(CC(=O)Nc1c(F)cccc1F)C(=O)c1ccc(OC)c(S(=O)(=O)NC2CCCC2)c1 | – | – | – | – | –
O=C1C2CC=CCC2C(=O)N1Cc1ccccc1Cl (configuration not stated) | – | – | – | – | ?
CNc1ccc(-c2nc(-c3ccncc3)no2)cc1[N+](=O)[O-] | · | · | · | – | –
O=C(c1cccs1)N1CCN(c2nc3c(F)cc(F)cc3s2)CC1 | – | – | ? | ? | ?
Cc1cccc(OCc2cc(=O)n3c4c(sc3n2)CCCC4)c1C | · | · | · | – | –
O=C(COc1ncnc2ccccc12)Nc1cccc(S(=O)(=O)N2CCOCC2)c1 | – | – | – | – | –
CC(=O)OCC(=O)[C@@]1(O)CC[C@H]2[C@@H]3CCC4=CC(=O)C=C[C@]4(C)[C@@]3(F)[C@@H](O)C[C@@]21C | – | – | -56 | – | –
O=C1c2ccccc2[C@@H]2C[C@@H](O)[C@H](Nc3cccc(C(F)(F)F)c3)CCN12 | – | – | ? | 23µM | ?
CCC1=NN(C(=O)c2ccc(Cl)cc2)C(O)(c2ccccc2)C1 (configuration not stated) | – | – | – | 23µM | ?
Oc1ccccc1OCCOc1ccccc1OCCOc1ccccc1O | – | – | ? | ? | 21µM
O=C(/C=C/c1nc2ccccc2s1)N1CCCCCC1 | – | – | – | – | ?
COc1cc(C(=O)NC(=S)N(CCc2ccccc2)CCc2ccccc2)cc(OC)c1OC | ? | – | – | 23.1µM | 20.6µM
COc1cc2nc(N3CCN(C)CC3)nc(NC3CCN(C)CC3)c2cc1OC | – | – | · | 8.9µM | 11µM
CN1CCCC1CCNc1ccc2c(=O)c3ccccc3oc2c1 (configuration not stated) | – | – | -83 | ? | 18µM
O=C(CCC(=O)Nc1ccc(F)cc1)N/N=C/c1cc([N+](=O)[O-])ccc1O | – | – | – | – | ?
COc1ccc(OC)c(NC(=O)c2nc(SCc3ccc(F)cc3)ncc2Cl)c1 | · | · | · | – | –
CN(C)Cc1ccccc1-c1nc(N(C)C)c2ccccc2n1 | · | · | · | 12µM | ?
NS(=O)(=O)c1c(Sc2ccccc2C(=O)O)ccc2ccccc12 | – | – | – | – | –
COC(=O)Cn1c(=NC(=O)c2ccc(S(=O)(=O)N3CCc4ccccc4C3)cc2)sc2cc(OC)ccc21 | – | – | – | – | –
O=c1oc(-c2ccccc2)nc2c1C1(CCCCC1)Cc1ccccc1-2 | – | – | – | – | –
COc1ccc(/C=N/NC(=S)Nc2ccccc2)cc1COc1cccc(C)c1C | – | – | – | ? | ?
CC(=O)N1CCCc2cc(S(=O)(=O)Nc3cccc(C)c3C)ccc21 | – | – | – | ? | ?
CC(=O)O[C@H]1C[C@@H]2CC[C@@H]3[C@H](CC[C@@]4(C)[C@H]3C[C@H](N3CC[N+](C)(C)CC3)[C@@H]4OC(C)=O)[C@@]2(C)C[C@@H]1N1CC[N+](C)(C)CC1 | · | · | · | – | –
CCOC(=O)c1cc2c(=O)n3ccccc3nc2n(Cc2ccco2)c1=NC(=O)c1ccc(OC)cc1 | – | – | – | 6.5µM | 5.2µM
SMILES | HT1080 IDH1KD tx | HT1080-NT tox | IL1B secr inh | DT40 TDP1 CPT | DT40 TDP1 no CPT
CC1(C(=O)Nc2ccccc2)Cc2c(-c3cccc(C(F)(F)F)c3)ccnc2O1 (configuration not stated) | – | – | ? | ? | ?
O=C(CSc1ccc2ccccc2n1)N1CCC(c2noc3ccc(F)cc23)CC1 | – | – | ? | 16µM | 12µM
CC1Cc2cc(-c3csc(NC(=O)Cc4cccs4)n3)ccc2N1S(C)(=O)=O (configuration not stated) | ? | – | – | ? | 23.1µM
COc1ccc(S(=O)(=O)NC(=O)C2(C)CCN2C(=O)CC2CCCC2)cc1 (configuration not stated) | – | ? | – | – | –
Cc1ccc(-c2nc3ccccc3s2)cc1S(=O)(=O)N1CCOCC1 | 17.8µM | – | – | ? | ?
O=C(NCCc1ccccc1Cl)c1sc2ncccc2c1-n1cccc1 | · | · | · | 23µM | ?
CCCCCC=CCC=CCCCCCCCC(=O)OCC | · | · | · | – | –
COc1cc(Cn2c3ccc(NC(=O)NCCc4ccccc4)cc3c(=O)n2C)ccc1F | – | – | – | ? | ?
COc1ccc(NC(=O)c2cc3ccccc3o2)cc1 | – | – | – | – | –
Cc1ccc(COC(=O)c2[nH]c3c(c2C)C(=O)CC(c2ccc(Cl)cc2)C3)cc1 (configuration not stated) | · | · | · | 12µM | 9.2µM
COc1c(/C=N/Nc2ccc([N+](=O)[O-])cc2[N+](=O)[O-])c(C)nn1-c1ccccc1 | – | – | – | ? | ?
COc1cc(-c2noc(C)c2C#Cc2nccn2C)cc(OC)c1OC | ? | ? | – | 16µM | 13µM
Cn1cccc1C(=O)N1CCC2(CC1)CCN(c1ccccn1)CC2 | · | · | · | ? | 14.6µM
Cc1cc2cc(C)c3nnc(SCC(=O)NCc4ccco4)n3c2cc1C | –[9.24 µM] | – | -66.1 | ? | ?
S=C1NC2=C(CCCC2=C2SCCCS2)C(c2ccccc2)N1 (configuration not stated) | – | – | – | ? | ?
COc1ccc(/C=N\NC(=O)c2cc3c(ccc4ccccc43)o2)cc1O | 4.6µM | ? | – | ? | ?
Cc1cccc(C)c1OCCn1c(C2CC(=O)N(c3cccc(Cl)c3)C2)nc2ccccc21 (configuration not stated) | · | · | · | 16µM | 13µM
Cc1cccc(C(=O)NCC(=O)OCc2nc(N)nc(Nc3ccccc3C)n2)c1 | – | – | – | – | –
O=[N+]([O-])c1cccc(N=NN(CCO)c2cccc([N+](=O)[O-])c2)c1 | – | ? | – | – | ?
COc1ccc(NC(=S)NNc2ccc([N+](=O)[O-])cc2S(=O)(=O)Nc2ccc(C)cc2C)cc1 | 18µM | 23µM | -84 | – | ?
O=C(COC(=O)c1ccc(O)cc1O)Nc1ccc2ccccc2c1 | – | – | – | 15µM | 13µM
Cc1ccc2oc(=O)c3cnn(CC(=O)NC4CCN(Cc5ccccc5)CC4)c3c2c1 | – | – | – | 16µM | 21µM
O=C(CSc1n[nH]c(-c2ccccc2)n1)NCc1cccc(C(=O)O)c1 | – | – | – | – | –
O=C(COC(=O)/C=C/c1ccc(F)cc1)NCC1CCCO1 (configuration not stated) | – | –[9.24 µM] | – | ? | –
